The results in this text go back to publication PMC7862700, “An all-to-all approach to the identification of sequence-specific readers for epigenetic DNA modifications on cytosine”.

Common to all, as to test: DAPPL (digital affinity profiling via proximity ligation, sequencing); 10 mM Tris-HCl pH 7.5, 50 mM NaCl, 1 mM DTT, 4% glycerol, room temperature, 30 min; GST-TFs on glutathione beads, 16-mer random dsDNA library, 0.1% formaldehyde crosslink after washing; high values mean tight binding
In one experiment the target is T1, FEV (Homo sapiens, UniProt Q99581 1-238).
T1 sequence: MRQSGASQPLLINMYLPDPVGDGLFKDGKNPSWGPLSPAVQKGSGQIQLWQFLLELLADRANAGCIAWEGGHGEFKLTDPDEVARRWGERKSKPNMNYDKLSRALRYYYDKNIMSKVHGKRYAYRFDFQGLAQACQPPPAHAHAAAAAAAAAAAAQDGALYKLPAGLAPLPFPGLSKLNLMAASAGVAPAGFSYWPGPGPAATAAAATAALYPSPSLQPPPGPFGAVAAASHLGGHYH
The note with it: protein: recombinant; tags: N-terminal GST; dsDNA, one strand shown. The essentials: (§1)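 Beads coated with glutathione captured GST-fused human transcription factors that had been expressed in yeast, and the factors were then given DNA barcodes and pooled with a tag-only sample. The pools were incubated with 200 nmole of a random double-stranded 16-mer DNA library in Tris/NaCl/DTT/glycerol buffer for 30 min at room temperature, washed, crosslinked with 0.1% formaldehyde and proximity-ligated with BsaI/T4 ligase at 37 °C for 1 h. PCR amplification and Illumina NextSeq500 sequencing came last. Binding signal is each hexamer's read frequency for a factor divided by its frequency for the tag-only sample.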

The next experiment deals with ETV5 (Homo sapiens, UniProt P41161 1-510). The note with it: protein: recombinant; tags: N-terminal GST; dsDNA, one strand shown. The essentials:
as §1

A further experiment has as its target HSF1 (Homo sapiens, UniProt Q00613 1-529). As to conditions: protein: recombinant; tags: N-terminal GST; chain copies: 3; dsDNA, one strand shown. The essentials: as §1
The target in the next experiment is T2, SPIC (Homo sapiens, UniProt Q8N5J4 1-248).
T2 sequence: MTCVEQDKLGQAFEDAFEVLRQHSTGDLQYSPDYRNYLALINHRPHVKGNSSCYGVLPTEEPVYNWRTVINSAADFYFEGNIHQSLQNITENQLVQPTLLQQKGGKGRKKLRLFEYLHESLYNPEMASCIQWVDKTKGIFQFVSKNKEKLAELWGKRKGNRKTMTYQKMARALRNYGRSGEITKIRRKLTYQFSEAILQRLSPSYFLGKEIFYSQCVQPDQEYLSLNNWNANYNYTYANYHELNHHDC
The note with it: protein: recombinant; tags: N-terminal GST; dsDNA, one strand shown. The essentials:
as §1

The target of another experiment is ELF4 (Homo sapiens, UniProt Q99607 1-663). As to conditions: protein: recombinant; tags: N-terminal GST; dsDNA, one strand shown. The essentials: as §1
The next experiment addresses T3, ELK4 (Homo sapiens, UniProt P28324-2 1-405).
T3 sequence: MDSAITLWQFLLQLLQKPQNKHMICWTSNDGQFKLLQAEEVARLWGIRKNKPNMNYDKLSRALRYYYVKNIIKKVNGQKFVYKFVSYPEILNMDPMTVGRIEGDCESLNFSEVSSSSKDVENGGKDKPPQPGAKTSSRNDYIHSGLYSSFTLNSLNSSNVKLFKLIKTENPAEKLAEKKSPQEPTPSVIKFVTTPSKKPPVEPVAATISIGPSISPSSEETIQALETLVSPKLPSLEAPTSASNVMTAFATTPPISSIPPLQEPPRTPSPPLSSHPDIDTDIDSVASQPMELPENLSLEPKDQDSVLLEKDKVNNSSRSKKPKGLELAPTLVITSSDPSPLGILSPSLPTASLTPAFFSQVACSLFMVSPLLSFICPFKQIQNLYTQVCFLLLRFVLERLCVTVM
The note with it: protein: recombinant; tags: N-terminal GST; dsDNA, one strand shown. The essentials: as §1

The target of the next experiment is T4, ETV2 (Homo sapiens, UniProt O00321 1-342).
T4 sequence: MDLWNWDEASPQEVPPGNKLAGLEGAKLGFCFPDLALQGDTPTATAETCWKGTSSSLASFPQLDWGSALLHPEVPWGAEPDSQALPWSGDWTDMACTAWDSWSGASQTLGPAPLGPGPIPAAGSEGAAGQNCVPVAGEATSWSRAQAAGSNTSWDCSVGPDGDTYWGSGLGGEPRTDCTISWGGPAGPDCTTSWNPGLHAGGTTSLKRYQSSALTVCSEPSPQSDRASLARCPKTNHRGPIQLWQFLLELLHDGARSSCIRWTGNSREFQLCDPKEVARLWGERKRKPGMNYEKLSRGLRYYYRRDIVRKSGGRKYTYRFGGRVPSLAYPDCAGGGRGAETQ
The note with it: protein: recombinant; tags: N-terminal GST; dsDNA, one strand shown. The essentials: as §1

For a further experiment, the target named is T5, ELF3 (Homo sapiens, UniProt P78545 1-371).
T5 sequence: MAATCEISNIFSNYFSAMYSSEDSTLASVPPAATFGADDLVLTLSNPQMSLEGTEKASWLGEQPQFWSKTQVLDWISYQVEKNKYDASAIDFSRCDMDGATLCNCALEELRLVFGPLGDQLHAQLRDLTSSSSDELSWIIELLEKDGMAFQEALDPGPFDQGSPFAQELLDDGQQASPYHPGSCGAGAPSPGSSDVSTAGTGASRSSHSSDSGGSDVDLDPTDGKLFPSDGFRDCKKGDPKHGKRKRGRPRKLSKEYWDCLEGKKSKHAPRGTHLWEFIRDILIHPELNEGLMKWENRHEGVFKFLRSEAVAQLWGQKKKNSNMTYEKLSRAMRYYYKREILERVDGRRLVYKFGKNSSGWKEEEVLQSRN
As to conditions: protein: recombinant; tags: N-terminal GST; dsDNA, one strand shown. The essentials:
as §1

For the next experiment, the target named is CRX (Homo sapiens, UniProt O43186 1-299). As to conditions: protein: recombinant; tags: N-terminal GST; dsDNA, one strand shown. The essentials: as §1
For the next experiment, the target named is ETV1 (Homo sapiens, UniProt P50549 1-477). The note with it: protein: recombinant; tags: N-terminal GST; dsDNA, one strand shown. The essentials: as §1
Chain of ETV1 (P50549 whole entry): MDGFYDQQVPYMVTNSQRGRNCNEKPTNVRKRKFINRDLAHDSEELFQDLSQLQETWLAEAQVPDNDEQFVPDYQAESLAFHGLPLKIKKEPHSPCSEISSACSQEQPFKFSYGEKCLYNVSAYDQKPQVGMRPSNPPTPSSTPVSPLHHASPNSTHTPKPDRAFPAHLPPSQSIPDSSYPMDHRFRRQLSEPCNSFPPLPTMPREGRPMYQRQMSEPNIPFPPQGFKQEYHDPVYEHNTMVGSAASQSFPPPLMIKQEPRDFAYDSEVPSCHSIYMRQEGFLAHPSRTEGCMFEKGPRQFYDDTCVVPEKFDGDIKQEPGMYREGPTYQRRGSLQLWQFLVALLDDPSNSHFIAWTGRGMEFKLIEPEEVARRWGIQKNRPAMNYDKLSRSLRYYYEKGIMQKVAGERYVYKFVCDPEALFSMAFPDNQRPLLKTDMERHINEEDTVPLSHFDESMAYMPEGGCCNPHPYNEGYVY

Chain of CRX (O43186 whole entry): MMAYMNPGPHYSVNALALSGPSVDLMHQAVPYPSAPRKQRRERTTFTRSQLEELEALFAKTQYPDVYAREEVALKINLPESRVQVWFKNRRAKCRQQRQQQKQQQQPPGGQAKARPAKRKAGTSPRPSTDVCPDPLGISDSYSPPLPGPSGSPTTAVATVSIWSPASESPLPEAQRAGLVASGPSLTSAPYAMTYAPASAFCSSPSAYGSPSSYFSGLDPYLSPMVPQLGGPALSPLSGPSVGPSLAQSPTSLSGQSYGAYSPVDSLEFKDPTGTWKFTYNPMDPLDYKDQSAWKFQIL
Chain of ETV5 (P41161 whole entry): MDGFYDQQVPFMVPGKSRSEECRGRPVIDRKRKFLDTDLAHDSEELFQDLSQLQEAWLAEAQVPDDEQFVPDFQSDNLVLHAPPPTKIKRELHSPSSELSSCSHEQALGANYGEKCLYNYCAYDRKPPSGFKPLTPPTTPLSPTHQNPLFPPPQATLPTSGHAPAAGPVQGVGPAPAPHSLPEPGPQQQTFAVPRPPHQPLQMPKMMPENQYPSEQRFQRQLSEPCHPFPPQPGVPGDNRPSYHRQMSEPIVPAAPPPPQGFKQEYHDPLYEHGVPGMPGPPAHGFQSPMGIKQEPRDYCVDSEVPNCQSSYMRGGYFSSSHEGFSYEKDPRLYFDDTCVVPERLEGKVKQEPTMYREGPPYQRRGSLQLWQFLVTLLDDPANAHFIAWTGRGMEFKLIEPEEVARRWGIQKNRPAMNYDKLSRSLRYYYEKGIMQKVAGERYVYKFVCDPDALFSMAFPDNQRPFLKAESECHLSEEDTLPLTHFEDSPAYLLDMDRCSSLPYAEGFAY
Chain of ELF4 (Q99607 whole entry): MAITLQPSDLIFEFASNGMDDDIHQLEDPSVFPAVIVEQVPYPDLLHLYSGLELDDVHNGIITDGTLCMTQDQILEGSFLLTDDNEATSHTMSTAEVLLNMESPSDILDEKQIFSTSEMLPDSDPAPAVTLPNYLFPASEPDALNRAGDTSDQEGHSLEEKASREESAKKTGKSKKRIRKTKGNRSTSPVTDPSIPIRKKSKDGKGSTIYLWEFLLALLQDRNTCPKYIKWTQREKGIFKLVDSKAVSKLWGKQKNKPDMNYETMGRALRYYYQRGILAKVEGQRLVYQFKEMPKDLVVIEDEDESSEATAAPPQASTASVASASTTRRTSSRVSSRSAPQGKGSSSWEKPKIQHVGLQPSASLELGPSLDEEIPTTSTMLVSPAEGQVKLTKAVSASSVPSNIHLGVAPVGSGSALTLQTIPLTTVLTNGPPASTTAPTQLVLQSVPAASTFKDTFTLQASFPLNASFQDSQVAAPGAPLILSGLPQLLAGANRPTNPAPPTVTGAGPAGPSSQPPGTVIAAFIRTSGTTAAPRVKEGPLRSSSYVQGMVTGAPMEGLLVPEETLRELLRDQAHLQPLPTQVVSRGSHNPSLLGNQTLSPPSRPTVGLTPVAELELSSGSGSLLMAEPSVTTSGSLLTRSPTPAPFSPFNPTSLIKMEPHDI
Chain of HSF1 (Q00613 whole entry): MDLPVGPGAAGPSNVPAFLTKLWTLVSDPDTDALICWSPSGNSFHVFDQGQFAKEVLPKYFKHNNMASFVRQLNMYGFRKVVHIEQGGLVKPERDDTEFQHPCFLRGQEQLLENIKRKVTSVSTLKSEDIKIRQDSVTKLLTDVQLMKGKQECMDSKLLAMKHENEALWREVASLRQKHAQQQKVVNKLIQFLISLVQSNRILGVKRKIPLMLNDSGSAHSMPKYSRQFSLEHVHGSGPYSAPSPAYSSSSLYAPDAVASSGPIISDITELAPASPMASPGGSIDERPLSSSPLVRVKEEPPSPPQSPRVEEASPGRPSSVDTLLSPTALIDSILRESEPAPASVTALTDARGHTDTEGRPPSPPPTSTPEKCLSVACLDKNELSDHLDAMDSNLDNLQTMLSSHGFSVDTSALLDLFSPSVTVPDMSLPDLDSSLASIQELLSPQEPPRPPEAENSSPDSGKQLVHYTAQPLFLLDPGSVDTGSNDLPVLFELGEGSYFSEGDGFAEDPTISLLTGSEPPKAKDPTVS

As for ACTTCT, the binding signal is 1.4 fold enrichment (6-mer frequency, TF over GST control) with FEV; 1.45 fold enrichment (6-mer frequency, TF over GST control) with ETV5; 2.1 fold enrichment (6-mer frequency, TF over GST control) in the experiment with HSF1; 1.47 fold enrichment (6-mer frequency, TF over GST control) in the experiment with SPIC; 1.49 fold enrichment (6-mer frequency, TF over GST control) with ELF4; 1.83 fold enrichment (6-mer frequency, TF over GST control) in the experiment with ELK4. For the same sequence, the binding signal in the experiment with ETV2 was 1.37 fold enrichment (6-mer frequency, TF over GST control); with ELF3 it was 1.45 fold enrichment (6-mer frequency, TF over GST control); in the experiment with CRX it was 1.55 fold enrichment (6-mer frequency, TF over GST control); with ETV1 it was 1.47 fold enrichment (6-mer frequency, TF over GST control).

As for ATGGTA, the binding signal in the experiment with FEV was 1.17 fold enrichment (6-mer frequency, TF over GST control); in the experiment with ETV5, 1.43 fold enrichment (6-mer frequency, TF over GST control); with HSF1 it was 1.21 fold enrichment (6-mer frequency, TF over GST control); in the experiment with SPIC, 1.31 fold enrichment (6-mer frequency, TF over GST control); in the experiment with ELF4 it was 1.31 fold enrichment (6-mer frequency, TF over GST control); in the experiment with ELK4, 1.49 fold enrichment (6-mer frequency, TF over GST control). In addition, the binding signal is 1.45 fold enrichment (6-mer frequency, TF over GST control) with ETV2; 1.48 fold enrichment (6-mer frequency, TF over GST control) with ELF3; 1.33 fold enrichment (6-mer frequency, TF over GST control) with CRX; 1.47 fold enrichment (6-mer frequency, TF over GST control) with ETV1.

For CTCATT, the binding signal in the experiment with FEV was 1.44 fold enrichment (6-mer frequency, TF over GST control); with ETV5 it was 1.41 fold enrichment (6-mer frequency, TF over GST control); with HSF1, 1.36 fold enrichment (6-mer frequency, TF over GST control); in the experiment with SPIC it was 1.29 fold enrichment (6-mer frequency, TF over GST control); in the experiment with ELF4, 1.52 fold enrichment (6-mer frequency, TF over GST control); with ELK4, 1.63 fold enrichment (6-mer frequency, TF over GST control). The binding signal was 1.49 fold enrichment (6-mer frequency, TF over GST control) with ETV2; 1.35 fold enrichment (6-mer frequency, TF over GST control) in the experiment with ELF3; 1.45 fold enrichment (6-mer frequency, TF over GST control) with CRX; 1.52 fold enrichment (6-mer frequency, TF over GST control) in the experiment with ETV1.

As to TAGCCC, the binding signal in the experiment with FEV was 1.21 fold enrichment (6-mer frequency, TF over GST control); in the experiment with ETV5, 1.18 fold enrichment (6-mer frequency, TF over GST control); in the experiment with HSF1, 1.19 fold enrichment (6-mer frequency, TF over GST control); with SPIC, 1.23 fold enrichment (6-mer frequency, TF over GST control); in the experiment with ELF4 it was 1.28 fold enrichment (6-mer frequency, TF over GST control); in the experiment with ELK4, 1.15 fold enrichment (6-mer frequency, TF over GST control). Also, the binding signal with ETV2 was 1.15 fold enrichment (6-mer frequency, TF over GST control); with ELF3, 1.08 fold enrichment (6-mer frequency, TF over GST control); in the experiment with CRX, 1.36 fold enrichment (6-mer frequency, TF over GST control); with ETV1, 1.12 fold enrichment (6-mer frequency, TF over GST control).

Consider ACTTCC, for which the binding signal in the experiment with FEV was 12.4 fold enrichment (6-mer frequency, TF over GST control); in the experiment with ETV5 it was 8.86 fold enrichment (6-mer frequency, TF over GST control); with HSF1 it was 1.55 fold enrichment (6-mer frequency, TF over GST control); with SPIC, 8.15 fold enrichment (6-mer frequency, TF over GST control); in the experiment with ELF4, 7.63 fold enrichment (6-mer frequency, TF over GST control); with ELK4 it was 6.63 fold enrichment (6-mer frequency, TF over GST control). Moreover, the binding signal in the experiment with ETV2 is 8.23 fold enrichment (6-mer frequency, TF over GST control); with ELF3 it was 7.67 fold enrichment (6-mer frequency, TF over GST control); with CRX, 1.21 fold enrichment (6-mer frequency, TF over GST control); with ETV1 it was 8.66 fold enrichment (6-mer frequency, TF over GST control).

In the case of ACTTTC, the binding signal in the experiment with FEV was 1.49 fold enrichment (6-mer frequency, TF over GST control); in the experiment with ETV5, 1.65 fold enrichment (6-mer frequency, TF over GST control); with HSF1 it was 2.49 fold enrichment (6-mer frequency, TF over GST control); with SPIC, 1.6 fold enrichment (6-mer frequency, TF over GST control); with ELF4, 1.53 fold enrichment (6-mer frequency, TF over GST control); with ELK4, 1.86 fold enrichment (6-mer frequency, TF over GST control). Further, the binding signal was 1.62 fold enrichment (6-mer frequency, TF over GST control) with ETV2; 1.6 fold enrichment (6-mer frequency, TF over GST control) with ELF3; 1.63 fold enrichment (6-mer frequency, TF over GST control) with CRX; 1.7 fold enrichment (6-mer frequency, TF over GST control) with ETV1.

Consider CCCTAC, for which the binding signal with FEV was 1.46 fold enrichment (6-mer frequency, TF over GST control); with ETV5, 1.43 fold enrichment (6-mer frequency, TF over GST control); with HSF1, 1.13 fold enrichment (6-mer frequency, TF over GST control); with SPIC it was 1.45 fold enrichment (6-mer frequency, TF over GST control); in the experiment with ELF4 it was 1.47 fold enrichment (6-mer frequency, TF over GST control); with ELK4 it was 1.53 fold enrichment (6-mer frequency, TF over GST control). The binding signal with ETV2 is 1.22 fold enrichment (6-mer frequency, TF over GST control); with ELF3, 1.48 fold enrichment (6-mer frequency, TF over GST control); with CRX, 1.19 fold enrichment (6-mer frequency, TF over GST control); with ETV1 it was 1.46 fold enrichment (6-mer frequency, TF over GST control).

As to TAGCTA, the binding signal in the experiment with FEV was 1.22 fold enrichment (6-mer frequency, TF over GST control); with ETV5, 1.24 fold enrichment (6-mer frequency, TF over GST control); in the experiment with HSF1, 1.47 fold enrichment (6-mer frequency, TF over GST control); with SPIC, 1.22 fold enrichment (6-mer frequency, TF over GST control); in the experiment with ELF4, 1.28 fold enrichment (6-mer frequency, TF over GST control); in the experiment with ELK4 it was 1.3 fold enrichment (6-mer frequency, TF over GST control). The binding signal is 1.27 fold enrichment (6-mer frequency, TF over GST control) with ETV2; 1.17 fold enrichment (6-mer frequency, TF over GST control) with ELF3; 1.58 fold enrichment (6-mer frequency, TF over GST control) with CRX; 1.27 fold enrichment (6-mer frequency, TF over GST control) with ETV1.
